Screens deposited in PubChem by National Center for Advancing Translational Sciences (NCATS).
This is a sample that favours compounds with a hit; in the whole collection about 4.6% have one here.
D1 PAM = Potentiators of Human D1 Dopamine Receptor: qHTS | D(1A) dopamine receptor (Homo sapiens), P21728 | HEK293 TREx D1 cells, calcium flux, dopamine EC20 potentiation | potentiation, % at 10 µM | 0.036% of 360,000 active | AID 504651, 2011; in the data active means potentiation above about 30%
TRHR PAM = qHTS for Small Molecule Agonists and Allosteric Enhancers of Human TRH Receptor: Primary Screen for Enhancers; 0.66% of 360,000 active; enhancement, % at 2 µM; TRHR cells, fluo-8 calcium fluorescence, EC20 TRH enhancement; Thyrotropin-releasing hormone receptor (Homo sapiens), P34981; AID 493056, 2011; in the data active means enhancement above about 30%
Target sequence (P34981 whole entry, looked up): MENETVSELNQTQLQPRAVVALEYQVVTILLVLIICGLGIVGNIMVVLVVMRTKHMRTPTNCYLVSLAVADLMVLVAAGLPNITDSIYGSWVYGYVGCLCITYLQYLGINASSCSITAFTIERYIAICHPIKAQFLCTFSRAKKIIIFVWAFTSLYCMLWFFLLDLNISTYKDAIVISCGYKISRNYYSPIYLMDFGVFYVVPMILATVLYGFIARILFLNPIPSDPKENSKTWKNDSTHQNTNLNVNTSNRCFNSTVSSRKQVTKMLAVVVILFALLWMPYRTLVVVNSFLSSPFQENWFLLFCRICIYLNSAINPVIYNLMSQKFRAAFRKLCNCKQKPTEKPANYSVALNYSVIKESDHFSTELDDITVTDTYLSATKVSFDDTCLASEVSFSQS
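Enhancer read-out: after compound pinning and an initial kinetic agonist-mode read, an EC20 of TRH (10 nM final) was injected and fluo-8 calcium signal (Ex 480/Em 530) followed at 1 s/cycle for 100 cycles in TRHR-expressing cells.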
Epigenetic derep = Quantitative High-Throughput Screen for Regulators of Epigenetic Control; Potency, µM (series often up to 53.9 µM), usual class: activators; murine LDR cells, GFP reporter derepression, 30 h; 0.2% of 280,000 active; active means well fitted activation curve with a large enough effect; further: nearly all actives have a fitted effect of over 60% in size
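GFP-positive cell count by laser-scanning cytometry (objects 20–120 um) after 30 h, 37 C compound exposure of murine LDR cells; reporter is CMV-GFP integrated at a silenced locus, inducible by HDAC or DNMT inhibitors.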
D1 antag = Antagonist of Human D 1 Dopamine Receptor: qHTS. activity change, negative = inhibition, % at 10 µM. D(1A) dopamine receptor (Homo sapiens), P21728. AID 504652, 2011. HEK293 TREx D1 cells, calcium flux, dopamine EC80; hits give low values. 3.2% of 360,000 active; in the data active means activity change below about -30%
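Antagonism measured as reduced calcium response to an EC80 dopamine addition following 180 s compound pre-read; cells were inducible HEK293 Trex D1 plated overnight at 30 C, read kinetically at 1 cycle/sec.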
TRHR agonist = qHTS for Small Molecule Agonists and Allosteric Enhancers of Human TRH Receptor: Primary Screen for Agonists | 0.18% of 360,000 active | TRHR cells, calcium flux fluo-8, FDSS agonist mode | Thyrotropin-releasing hormone receptor (Homo sapiens), P34981 | activation, % at 2 µM | AID 493084, 2011
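Steps: seed TRHR cells overnight; add fluo-8 no-wash Ca dye, RT 30 min–1.5 h; record 10 s baseline; pin-transfer compounds; monitor fluorescence 1 cycle/s for the agonist window. Calcium increases flag candidate agonists.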
D1 ag = Allosteric Agonists of the Human D1 Dopamine Receptor: qHTS | HEK293 T-REx D1 cells, calcium flux, agonist mode | activation, % at 2 µM | 1% of 360,000 active
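Inducible HEK293 T-REx D1 cells, force-coupled to calcium signalling, were plated at 4000 cells/well with tetracycline and held overnight at 30 C. After no-wash calcium dye loading, compound-evoked calcium rise over 180 s flagged agonists.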
Numbers stand for hits; - = inactive; ? = inconclusive; . = no result shown. Unless noted, no stated cut-off is given here; in the data, active means activation above about 30%; inactive means the rest.

SMILES | D1 PAM | TRHR PAM | Epigenetic derep | D1 antag | TRHR agonist | D1 ag
CCc1nn(C(CC)C(=O)NCc2ccc(OC)c(OC)c2)c(=O)c2cc3oc(C)cc3n12 (centres undefined) | - | 41.3 | - | - | - | -
COc1ccc(OCC(=O)NC2CCCc3ccccc32)cc1 (centres undefined) | - | - | . | - | - | -
O=C(CCCl)Nc1cccc2cccnc12 | - | - | . | - | - | -
COc1cc(OC)c(NC(=O)Cn2c(=O)nc(-c3ccccc3)c3ccccc32)cc1Cl | - | - | - | - | - | -
COc1ccccc1N1CCN(C(=O)c2cc3c(=O)oc4ccc(C)cc4c3s2)CC1 | - | - | - | - | - | -
O=C(NCCCN1CCN(c2ccccc2F)CC1)c1ccc2nc(CCc3ccccc3)oc2c1 | - | - | - | -31 | - | -
O=C(/C=C/c1ccccc1)OC1CC(O)C2(O)C=CO[C@@H](OC3OC(CO)C(O)C(O)C3O)C12 (some centres undefined) | . | . | - | . | . | .
CCN1CCN(CCNC(=O)CCc2c(C)c3c(C)nn(-c4ccccc4)c3n(C)c2=O)CC1 | - | - | . | -46 | - | -
CC(C)(C)c1cc(/C=N/NC(=O)Cc2nc3ccccc3[nH]2)cc(C(C)(C)C)c1O | - | - | - | -35 | - | -
CCCCNc1nc(C)nc2c1nc(-c1ccccc1)n2C(C)CCCN(CC)CC (centres undefined) | . | . | - | . | . | .
OC(c1cc(-c2ccc(Cl)cc2)nc2ccccc12)C1CCCCN1 (centres undefined) | - | - | - | - | - | -
CSc1ccc(/C=c2\s/c(=C\C(=O)C(C)(C)C)n(CC(=O)NCCC3=CCCCC3)c2=O)cc1 | - | - | 20µM | - | - | -
C=Cc1nc(Nc2cc(F)cc(F)c2)nc(NC2CCCC2)n1 | - | - | . | - | - | -
CCc1nn(Cc2c(C)cc(C)cc2C)c(=O)c2cc3cc(C)ccc3n12 | - | - | - | - | - | -
Cc1ccc(S(=O)(=O)NNC(=O)C2Cc3c(ccc4ccccc34)O2)cc1 (centres undefined) | - | - | - | - | - | 33
O=C(NC(=S)N1CCCCC1)c1cccnc1 | - | - | - | -34 | - | -
CCn1c(SCC(=O)Nc2ccc(C)cc2Br)nnc1-c1nonc1NC(C)=O | - | - | - | - | - | -
CCOc1ccc(CNC(=O)c2ccc(-c3nc(CS(=O)(=O)c4ccccc4)c(C)o3)cc2)cc1 | - | - | - | - | - | -
Cc1cccnc1NC(=O)Nc1cccc(Cl)c1 | - | 32.1 | . | - | - | -
CCCN(CCC)CCCNC(=O)C1CCN(c2nc3ccc(CC)cc3s2)CC1 | - | - | - | -31 | - | 30
Cc1cc(OCC(=O)N2CCN(c3ccc(F)cc3)CC2)c2c(C)cc(=O)oc2c1 | - | - | . | -32.7 | - | -
CN1C(=O)C2(c3ccccc31)c1c(oc3ccccc3c1=O)C(=O)N2CCCO (centres undefined) | - | - | - | -30.9 | - | -
NS(=O)(=O)c1ccc(CCNC(=O)c2ccc3ccccc3n2)cc1 | - | - | - | -31 | - | -
C=CCN1C(=O)c2cccc3c(N4CCCCC4)ccc(c23)C1=O | - | - | ? | - | 34 | 89
COc1ccc(C(CNC(=O)c2cccc(NS(=O)(=O)c3ccccc3)c2)N(C)C)cc1 (centres undefined) | - | - | . | - | - | -
CCOC(=O)c1cc(-c2ccc(F)cc2)n(CCC(=O)Nc2cc(OC)cc(OC)c2)c1C | - | - | - | - | - | -
COc1ccc(CCNC(=O)CSc2nc(-c3ccc(F)cc3)cc(C(F)(F)F)n2)cc1OC | - | - | - | - | - | -
O=C(NCCCN1CCN(c2ccccc2F)CC1)Nc1ccc(F)cc1 | - | - | - | -79 | - | -
Nc1nc(-c2ccco2)nn1C(=O)c1ccc(F)cc1 | - | - | - | - | - | -
